Compounds without any hit were thinned out: in the full panel of roughly 79,000, 15% have a hit. Active and inactive are the calls of the source. Cut-off read from the data, not from the text of the source: active = growth inhibition above about 70%; inactive = the rest.
Key:
[1] = NCI Yeast Anticancer Drug Screen. Data for the rad52 strain (AID 147);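 note: 0% = growth of vehicle-treated control cultures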; conditions: S. cerevisiae rad52 mutant growth inhibition, hits give high values
Procedure, shortened: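 Inhibition of yeast growth, referenced to vehicle controls, was the measured output for a strain with defective DNA damage repair.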

[2] = NCI Yeast Anticancer Drug Screen. Data for the wt1 strain (AID 149);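 note: 0% = growth of vehicle-treated wt1 cultures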; conditions: S. cerevisiae wt1 strain (SPY 50644) growth inhibition, hits give high values
Procedure, shortened: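 Measured: growth of wt1 yeast under compound versus vehicle treatment, reported as inhibition.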

[3] = NCI Yeast Anticancer Drug Screen. Data for the rad50EPP+ strain (AID 151);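 note: 0% = growth of vehicle-treated control cultures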; conditions: S. cerevisiae rad50 mutant strain, hits give high values
Procedure, shortened: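 Genetically defined yeast (rad50EPP+, DNA damage repair alteration) is grown with compound, and inhibition of growth is expressed relative to vehicle-treated controls.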

[4] = NCI Yeast Anticancer Drug Screen. Data for the mgt1 strain (AID 153); conditions: S. cerevisiae mgt1 mutant growth inhibition, hits give high values
Procedure, shortened: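 In the mgt1 strain, test compounds were added and growth inhibition was determined relative to vehicle-treated controls.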

[5] = NCI Yeast Anticancer Drug Screen. Data for the rad50 strain (AID 155);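 note: 0% = growth of vehicle-only cultures of the same strain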; conditions: S. cerevisiae rad50 strain growth inhibition, hits give high values
Procedure, shortened: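 Growth of the mutant yeast was measured after compound exposure and referenced to vehicle-treated cultures.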

[6] = NCI Yeast Anticancer Drug Screen. Data for the mec2-1 strain (AID 157); conditions: S. cerevisiae mec2-1 strain, hits give high values
Procedure, shortened: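 Each compound was tested on mec2-1 yeast, a strain altered in DNA damage repair or cell cycle control. Growth inhibition is reported relative to vehicle.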

[7] = NCI Yeast Anticancer Drug Screen. Data for the rad14 strain (AID 159);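 note: 0% = growth of vehicle-treated control cultures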; conditions: S. cerevisiae rad14 strain growth inhibition, hits give high values
Procedure, shortened: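 Here, inhibition of yeast growth was measured after compound exposure, using a strain with a genetic defect in DNA damage repair and vehicle-treated cultures as the reference.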

[8] = NCI Yeast Anticancer Drug Screen. Data for the sgs1 mgt1 strain (AID 161);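 note: 0% = growth of cultures given vehicle only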; conditions: S. cerevisiae sgs1 mgt1 strain, hits give high values
Procedure, shortened: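 Test agents were incubated with a DNA-repair-mutant yeast strain. Growth was then read and compared against vehicle-treated controls.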

[9] = NCI Yeast Anticancer Drug Screen. Data for the CLN2oe strain (AID 163);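 note: 0% = growth of vehicle-only control cultures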; conditions: S. cerevisiae CLN2oe strain, hits give high values
Procedure, shortened: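 First, the altered yeast strain was treated with each compound; second, its growth was measured; finally, inhibition was derived by comparison with vehicle controls.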

[10] = NCI Yeast Anticancer Drug Screen. Data for the cln2 rad14 strain (AID 165);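 note: 0% = growth equal to vehicle treated cultures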; conditions: S. cerevisiae cln2 rad14 strain, hits give high values
Procedure, shortened: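 Test compounds were added to cln2 rad14 yeast cultures; inhibition of growth was then determined by comparison with vehicle treatment.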

[11] = NCI Yeast Anticancer Drug Screen. Data for the bub3 strain (AID 167); conditions: S. cerevisiae bub3 mutant strain, hits give high values
Procedure, shortened: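 Whole-cell yeast assay. The mutant strain was incubated with compounds, and growth inhibition was determined by comparison with vehicle-treated cells.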

[12] = NCI Yeast Anticancer Drug Screen. Data for the wt2 strain (AID 169);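 note: 0% = growth of vehicle-treated yeast cultures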; conditions: S. cerevisiae wt2 strain growth inhibition, hits give high values
Procedure, shortened: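 The panel's yeast strains carry defined changes in DNA repair or cell cycle genes. Each strain is grown with compound, and growth loss is scored relative to vehicle.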

[13] = NCI Yeast Anticancer Drug Screen. Data for the mlh1 strain (AID 171);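 note: 0% = growth of vehicle-treated control cultures of the same strain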; conditions: S. cerevisiae mlh1 strain growth inhibition, hits give high values
Procedure, shortened: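 Inhibition values reflect reduced yeast growth in the presence of compound, referenced to vehicle controls, using a strain chosen for its alteration in DNA repair or cell cycle control.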

[14] = NCI Yeast Anticancer Drug Screen. Data for the mlh1 rad18 strain (AID 175); conditions: S. cerevisiae mlh1 rad18 strain growth inhibition, hits give high values
Procedure, shortened: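 Inhibition values reflect reduced growth of mutant yeast versus vehicle-treated controls following compound exposure; the mutations affect DNA damage repair.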

[15] = NCI Yeast Anticancer Drug Screen. Data for the rad18 strain (AID 177); conditions: S. cerevisiae rad18 mutant growth inhibition, hits give high values
Procedure, shortened: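 Steps: expose repair-mutant yeast to compound; measure growth; express as inhibition relative to vehicle control.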

[16] = at 5.0 µM (retest, dose inferred, filed as 0.5)
[17] = at 50.0 µM (retest, dose inferred, filed as 5.0)

Measured: growth inhibition

CCCCCCSc1ncnc2[nH]ncc12
active: [5]; at 50.0 µM 79.4% | [6]; at 50.0 µM 76.5% | [8]; at 50.0 µM 72.1% | [11]; at 50.0 µM 93% | [14]; at 50.0 µM 80.8%
inactive: [1]; at 1.2 µM -2% | [1]; at 3.7 µM -1% | [1]; at 11.0 µM 0% | [1]; at 33.0 µM -1% | [1]; at 100.0 µM -1% | [2]; at 1.2 µM -1% | [2]; at 3.7 µM -2% | [2]; at 11.0 µM -3% | [2]; at 33.0 µM -63% | [2]; at 100.0 µM -5% | [3]; at 1.2 µM -2% | [3]; at 3.7 µM 2% | [3]; at 11.0 µM 10% | [3]; at 33.0 µM 22% | [3]; at 100.0 µM 12% | [4]; at 1.2 µM -2% | [4]; at 3.7 µM -1% | [4]; at 11.0 µM -2% | [4]; at 33.0 µM -3% | [4]; at 100.0 µM -4% | [5]; at 1.2 µM 2% | [5]; at 3.7 µM 4% | [5]; [16] -1% | [5]; at 11.0 µM 34% | [5]; at 33.0 µM 4% | [5]; [17] 5% | [5]; at 100.0 µM 5% | [6]; at 1.2 µM -3% | [6]; at 3.7 µM -2% | [6]; [16] 0% | [6]; at 11.0 µM 0% | [6]; at 33.0 µM 0% | [6]; [17] 6% | [6]; at 100.0 µM 0% | [7]; at 1.2 µM -2% | [7]; at 3.7 µM 1% | [7]; at 11.0 µM 1% | [7]; at 33.0 µM 5% | [7]; at 100.0 µM 5% | [8]; [16] -2% | [8]; [17] 0% | [9]; at 1.2 µM -7% | [9]; at 3.7 µM -8% | [9]; at 11.0 µM 3% | [9]; at 33.0 µM -4% | [9]; at 100.0 µM -4% | [10]; [16] -5% | [10]; [17] 6% | [10]; at 50.0 µM 18.9% | [11]; at 1.2 µM 4% | [11]; at 3.7 µM 7% | [11]; [16] 11% | [11]; at 11.0 µM 9% | [11]; at 33.0 µM 15% | [11]; [17] 54% | [11]; at 100.0 µM 6% | [12]; at 1.2 µM -3% | [12]; at 3.7 µM 6% | [12]; at 11.0 µM -3% | [12]; at 33.0 µM -3% | [12]; at 100.0 µM -3% | [13]; at 1.2 µM -1% | [13]; at 3.7 µM -1% | [13]; at 11.0 µM -2% | [13]; at 33.0 µM -2% | [13]; at 100.0 µM -3% | [14]; [16] -1% | [14]; [17] 4% | [15]; at 1.2 µM -2% | [15]; at 3.7 µM 1% | [15]; at 11.0 µM 6% | [15]; at 33.0 µM 1% | [15]; at 100.0 µM 3%

Source: PubChem BioAssay (NCI)
